For one assay, the target named is UCHL1, P09936. The experiment in a line: median log2 fold change of GCK-ALFA target abundance (FLAG IP / Myc IP barcode read proportion) (log2 ratio); each designed protein is fused to an ALFA-tag nanobody in HEK293 cells to bring the named protein to FLAG-tagged glucokinase (GCK); Myc marks an untargeted standard; higher = target protein stabilised (more abundant). As to conditions: target protein: 3xFLAG-MCP-GCK-ALFA reporter; HEK293 landing pad (RPLP). The essentials: (§1)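 HEK293 landing-pad cells received a recombined binder library fused to the ALFA nanobody and were induced with 2 μg mL^−1 doxycycline, then transfected with a plasmid encoding a FLAG-tagged target and a Myc-tagged standard. Lysates were collected after 48 h for anti-FLAG and anti-Myc immunoprecipitation, and the circular RNA barcodes were reverse transcribed, amplified and sequenced. Target abundance for each binder is the median log2 ratio of FLAG to Myc barcode read proportions. Barcodes had to reach a proportion of at least 10^−7 in both replicates, each binder needed at least 3 barcodes per replicate, a pseudocount of 10^−6 was applied, and the two replicates were pooled.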
Chain of UCHL1, P09936 (P09936 whole entry, looked up, the tested form may be a part): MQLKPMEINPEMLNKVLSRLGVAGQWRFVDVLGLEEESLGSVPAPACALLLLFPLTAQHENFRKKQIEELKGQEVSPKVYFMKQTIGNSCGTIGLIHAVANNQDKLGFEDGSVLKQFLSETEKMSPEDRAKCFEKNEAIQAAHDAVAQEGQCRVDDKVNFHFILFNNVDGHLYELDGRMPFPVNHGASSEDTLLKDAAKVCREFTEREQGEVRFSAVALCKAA

Another assay deals with T1, USP38, Q8NB14.
T1 chain: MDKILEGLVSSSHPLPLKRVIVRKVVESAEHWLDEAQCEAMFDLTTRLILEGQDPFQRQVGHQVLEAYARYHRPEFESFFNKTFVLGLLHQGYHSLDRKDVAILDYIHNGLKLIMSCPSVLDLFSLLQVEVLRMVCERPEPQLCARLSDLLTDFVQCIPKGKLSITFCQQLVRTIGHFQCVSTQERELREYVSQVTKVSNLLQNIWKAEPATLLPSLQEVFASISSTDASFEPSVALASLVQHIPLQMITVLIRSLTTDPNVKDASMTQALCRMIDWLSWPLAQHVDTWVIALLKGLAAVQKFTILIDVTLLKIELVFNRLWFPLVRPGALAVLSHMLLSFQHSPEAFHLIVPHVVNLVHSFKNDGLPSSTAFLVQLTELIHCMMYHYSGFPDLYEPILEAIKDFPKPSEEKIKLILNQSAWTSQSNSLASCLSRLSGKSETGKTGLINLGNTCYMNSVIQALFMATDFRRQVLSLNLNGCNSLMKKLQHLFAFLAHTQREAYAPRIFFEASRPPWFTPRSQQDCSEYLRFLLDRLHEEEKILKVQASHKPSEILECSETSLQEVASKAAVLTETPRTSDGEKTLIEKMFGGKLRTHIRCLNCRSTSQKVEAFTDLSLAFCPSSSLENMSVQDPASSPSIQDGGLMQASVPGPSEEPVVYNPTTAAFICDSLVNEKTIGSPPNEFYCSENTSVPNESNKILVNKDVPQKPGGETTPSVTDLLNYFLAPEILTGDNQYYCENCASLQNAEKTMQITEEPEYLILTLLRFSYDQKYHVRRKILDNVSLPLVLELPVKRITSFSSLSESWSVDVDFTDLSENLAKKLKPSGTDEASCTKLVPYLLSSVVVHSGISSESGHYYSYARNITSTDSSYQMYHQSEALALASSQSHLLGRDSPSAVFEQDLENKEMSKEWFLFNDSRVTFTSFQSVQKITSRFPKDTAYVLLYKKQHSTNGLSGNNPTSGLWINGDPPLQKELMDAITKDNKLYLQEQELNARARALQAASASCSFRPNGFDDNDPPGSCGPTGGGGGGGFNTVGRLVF
Described as above. The following applies: target protein: 3xFLAG-MCP-GCK-ALFA reporter; HEK293 landing pad (RPLP). The essentials: as §1

B1: uchl1_89_7591 (protein)
chain: EAERLERARAHLREVLARTRERVEAIIARLGEPDPALVAARERVFAAAERAIADPARAAEYVAEAEAAARELVALAPPEFRSDFRMALGRLINRLLGYAA
B1: in the assay with UCHL1, P09936, the “median log2 fold change” value was determined as 0.0711.

B2: uchl1_89_7593 (protein)
chain: EEARLAAARAKLREVLARTRAAVEAILARLGEPRPELVALLDAIFEAAEKAIADPAKAEEYVEKAEAAAREFVELAPEEFRSDFRMALGRLINRLLGYAA
Turning to B2, in the assay with UCHL1, P09936, the “median log2 fold change” value was found to be 0.0394.

B3: uchl1_89_7592 (protein)
chain: DAARLAAARARLRRVLERTRARVEAIIARLGRPDPAMVAAAEAVFAAAERAIADPARAAEWVARAEAAARELVALAPPEYRSDFRMALGRLVNALLGYAA
For B3, the “median log2 fold change” value in the assay with UCHL1, P09936 is -0.157.

B4: uchl1_89_7582 (protein)
chain: EEERLARAREHLRRVLAKTRAALDRLIARLGEPDPELVAAHEELLAAAEAAIADPERAEEYLAKAEEAAVRLVELAPPERRASFRLAVGRLINTLLGYAA
Consider B4, for which, in the assay with UCHL1, P09936, the “median log2 fold change” value was -0.405.

B5: uchl1_89_7596 (protein)
chain: EEERRAAARARLRRVLAATRAKLEELIARMGERDPELLAELEAFFAAAEAALEDPETAEAALAAAEEHAVRAVELAPEEYRASFRLALGRLLNALLGYVA
Regarding B5, the “median log2 fold change” value with UCHL1, P09936 was -0.537.

B6: uchl1_89_7577 (protein)
chain: EEERLEAARERLRRILARTRAEVERLLARLGEVPPELRAALDAFFAAAEAAIADPSTAEAALAEAEAAARRLVELAPPEYRASFRLALGRLVNALLGYAA
Consider B6, for which the “median log2 fold change” value with UCHL1, P09936 was 0.111.

B7: uchl1_2_7571 (protein)
chain: ETVFVGVLVTLRARDAETGKEYRSRRTFIFTEDSIEALAEEIRELALAFQADVGVPVTVDIHIYSTKKEVVEKTKKVLEEMAKELAKEGITVNITGTVVK
B7: the “median log2 fold change” value with UCHL1, P09936 is -0.528.

B8: usp_38_diff_out_13_133_50 (protein)
chain: SMEEEEKKEALKKFEELIKEAREAIEKAKKALEEGDLDKAWEYLGKAAGLLMEARELRTRELRDDPELYKEAKKKLEEVEKELNEVIDKVVEAEEKAFLA
As for B8, the “median log2 fold change” value in the assay with USP38, Q8NB14 was 0.322.

B9: uchl1_89_7594 (protein)
chain: EEERLAAARAYLRRVLAETRARVEAILARLGRPDPALVAAAEAIFEAAELAIEEPERAEEYVARAEEAARQLVELAPPEYRADFRMALGRLINRLRGYAA
As for B9, in the assay with UCHL1, P09936, the “median log2 fold change” value was determined as 0.173.

B10: uchl1_89_7590 (protein)
chain: EEAKAKAARARLERVLAATEAALRRLLARLGAPDPALVAALDALLAAARAALADPATAAAHLAAAEAAARRLVELAPPEVRASVRLATGRLVNALRGYVA
For B10, in the assay with UCHL1, P09936, the “median log2 fold change” value was -0.00562.

B11: usp_38_diff_out_10_51_3 (protein)
chain: SREEEAERLLEEMEELVEKIKTSDLKTATAYFYQLINLTARLEALDPSYAERALELLKEAAKELLEKGGDKEDIIFALRFKAAATGSKVLEKAAEYVEKL
B11: the “median log2 fold change” value in the assay with USP38, Q8NB14 was 0.18.

B12: uchl1_2_7573 (protein)
chain: KTVFVGIKVTLEAYDEKTGKTYRSTRTLIFTEEALEKAAEEVKELALNFKDAVGVPVTVNVHIVSTDEEVLERLKKLLEEMAKELAKEGITVNISGEVVK
Take B12: the “median log2 fold change” value in the assay with UCHL1, P09936 is -0.366.

B13: usp_38_diff_out_11_94_49 (protein)
chain: DEEIETNLFLMRYQFSQIVDLALTIDRETAAKVLRLANEAMEILKSGGPLEEVNKKLEEIKKVFNEAAAKSKENTEKLTAEANALLEKAKEYAEKAIKLR
For the molecule B13, in the assay with USP38, Q8NB14, the “median log2 fold change” value turned out to be 0.33.

B14: uchl1_2_7572 (protein)
chain: KTVFVGVKVTLTAYDEKTGKTYKSTRTLIFTESALEAAAKEIEELALNFQDAVGVPVKVDVHVVSTDEEVLKRLKELLEKMAKKLAKKGIEVNISGEVVK
For the molecule B14, in the assay with UCHL1, P09936, the “median log2 fold change” value was -0.571.

B15: usp_38_diff_out_13_133_52 (protein)
chain: AEEEEELKRRKEEFDKLIAEARKAIKDAKAALAAGDLDAAWAAAGKAAGLLMKAREHRTEKLRDDPELYEEAKKKLDEVEKELNEVIDAIVAAERERFLA
Turning to B15, the “median log2 fold change” value in the assay with USP38, Q8NB14 came out at 0.302.

B16: usp_38_diff_out_13_133_51 (protein)
chain: AAKEEALAAAQARFDALLADAQAAIDAAEAALAAGDLDAAWAAVGRAAGLLREAREHRTRELRDDPAAYAAAQARLDAVEKRLNAVIDRVAAAERARFLA
In the case of B16, the “median log2 fold change” value with USP38, Q8NB14 was 0.142.

B17: uchl1_89_7587 (protein)
chain: EEARREAARARLERVLAKTRARLEALLARMGAPDPAMVAALDALFDAARTALADPATAEAALAEAEAAARRLVELAPEEVKASVRLATGRLVIALRGYLA
As for B17, the “median log2 fold change” value with UCHL1, P09936 is -0.0889.

B18: usp_38_diff_out_10_51_1 (protein)
chain: SVEEAKKRIEELMKEVEEVFKTGSDGEILRKSLNALNELTEIAKEYPEVKEEVIEAMVRIVELTKPNPELYEDMTFAARFKAATVSDEVAEKVREKIAAL
For the molecule B18, in the assay with USP38, Q8NB14, the “median log2 fold change” value worked out at 0.235.

B19: uchl1_89_7586 (protein)
chain: EEERLAAARARLRRILAATRAELERLIASLGVRDPALEAALAAFFAHARRAIEDPATAEEALAAAEAAARELLALAPPEKRADFRLATGRLLNALLGYRA
For B19, the “median log2 fold change” value with UCHL1, P09936 was found to be 0.158.

B20: uchl1_89_7581 (protein)
chain: EAARLERAKAKLRAVLAATRAALDRLIARLGEPDPALVAARDALFAAAEAAIADPARAAEYLARAEAAARRLVELAPPERRASFRLAAGRLVNTLLGFAA
As for B20, the “median log2 fold change” value with UCHL1, P09936 is -0.302.

B21: uchl1_89_7580 (protein)
chain: EEERLRRARERLRRVLEATRAEVERLIARLGEPDPALVAAAEELFAAAEAALEDPERAAEYLARAEAAARRLVELAPPERRASFRLAVGRLVNTLLGYAA
Consider B21, for which, in the assay with UCHL1, P09936, the “median log2 fold change” value turned out to be 0.043.

B22: uchl1_89_7589 (protein)
chain: AAAREAAARARLEAVLAKTRAELERLLARLGAPDPEMVAALEALFDAARRALADPETAEAALAETEAAARRLVELAPEEVRASVRLAVGRLVIALEGYRA
As to B22, the “median log2 fold change” value with UCHL1, P09936 was determined as 0.16.

B23: usp_38_diff_out_10_51_2 (protein)
chain: SVEEAREEIEELLEEVEEVFKTGSLDEQLRAGLNALNRLREIALEYPEVEEEVIEAMVRIVELAKPNPELYEDMKFAARFKAATVNDEVAERVRERIDAL
For B23, the “median log2 fold change” value in the assay with USP38, Q8NB14 worked out at 0.0864.

B24: uchl1_89_7576 (protein)
chain: AEARAQAARARLRAVLAATRAEVERLLARLGEVDPALRAAFDAFFAAAEAAIADPSTAAAALAAAEAAARRLVELAPPEYRASFRLATGRLLNLLRGYAA
In the case of B24, the “median log2 fold change” value with UCHL1, P09936 is -0.0383.

B25: uchl1_89_7578 (protein)
chain: EAARLAAARARLRRVLAATRAEVERLLARLGEVPPELRAAFDAFFAAAEAAIADPSTAAEALAAAEAAARRLVELAPPEYRASFRLATGRLLNALRGYAA
With B25, in the assay with UCHL1, P09936, the “median log2 fold change” value worked out at 0.184.

B26: uchl1_89_7574 (protein)
chain: DPRLDPATAARLRAIAERTEAALRRILTKAGVPQATIDAFLALVRAAADTTIADRAAAPAQLAALEAALRALTARVDPATAANVRLAMGPLLRLLEGVAQ
Consider B26, for which the “median log2 fold change” value with UCHL1, P09936 was -0.0395.

B27: uchl1_89_7595 (protein)
chain: AAERAAAARARLRRVLAATRAELDRLVARMGERDPELLAALEAFFAAAEAALADPSTAAAALAAAEAAAKRAVELAPERYRASFRLALGRLLNALRGYVA
As to B27, in the assay with UCHL1, P09936, the “median log2 fold change” value is -0.1.

B28: uchl1_89_7579 (protein)
chain: EEERLARARERLRRVLAATRAELARLEARIGEVSPELAAARDALFAAAEAAIADPALAAAQLEAAEAAARRLVALTPPELRASVRLATGRLLNRLLGYAA
Regarding B28, the “median log2 fold change” value with UCHL1, P09936 was -0.16.

B29: uchl1_89_7583 (protein)
chain: EEEREAAARARLRAILAATRAALERLIARWGVRDPEAQAALDALFANAERAIADPSTAAEALAKAEEAARRLLALAPPEKRADVRLATGRLLNALLGYVA
As for B29, in the assay with UCHL1, P09936, the “median log2 fold change” value was -0.0264.

B30: uchl1_89_7588 (protein)
chain: EEERRRAARERLERVLAATRARLEALLARLGEPDPALVAALEALFAAARRALEDPATAAEALAAAEAAARRLVELAPPEVRASVRLAVGRLVNRLRGYVA
B30: the “median log2 fold change” value with UCHL1, P09936 was -0.164.

B31: uchl1_89_7584 (protein)
chain: EEARRAAARERLRRVLAATRERLEALMAKWGVADPEAVAALEELFRHAELAIEDPERAEEALAKAEEAAKRLLALAPEERRADVRMATGRLLNRLLGYVA
For the molecule B31, the “median log2 fold change” value with UCHL1, P09936 is -0.114.

B32: uchl1_89_7575 (protein)
chain: EAARREAARARLRRILAATEARVAALLARLGEVPPELAAARDAFFAAARAAIDDPATAAAALAAAEAAARRLVELAPPEYRASFRLATGRLLNALRGWAA
Regarding B32, the “median log2 fold change” value in the assay with UCHL1, P09936 stood at 0.127.
